From PubChem
NPC1 prom act – activates the NPC1 promoter; Huh7 NPC1 promoter luciferase reporter, 24 h; Potency, µM (doses to about 9.22 µM), most hits filed as activators; 2.4% of 320,000 active; AID 485313; note: nearly all actives have a fitted effect of over 60% in size
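Compounds in DMSO were transferred onto Huh7 NPC1-luciferase reporter cells pre-incubated 2 h; after 24 h at 37 °C, Amplite reagent was dispensed and luminescence recorded 10 min later.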
ELG1 genotox – genotoxicity induction in ELG1-luciferase HEK293T cells; 1.3% of 330,000 active; HEK293T ELG1-luciferase reporter, luminescence, 16 h; Potency, µM (titrated, usually from 46 µM), most hits filed as activators; note: nearly all actives have a fitted effect of over 60% in size
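Genotoxicity was scored as increased ELG1-luciferase reporter signal, measured by ONE-Glo luminescence (30 min, room temperature). Compound or vehicle exposure of the HEK293T reporter cells lasted 16 hr at 37°C.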
Rab9 promoter act – activates the Rab9 promoter; Huh7 Rab9 promoter-luciferase reporter, luminescence, 24 h; Potency, µM (doses to about 9.22 µM), hits mostly activators; 2.8% of 320,000 active; note: nearly all actives have a fitted effect of over 60% in size
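Luminescence from Amplite-detected luciferase (10 minutes, ambient) reports Rab9 promoter activation. Before that, stable Rab9-luciferase Huh7 cells (1500/well, reduced-serum OP-MEM I plus 10% FBS) were exposed to compound for 24 hours at 37C.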
SMN2 splice up – SMN2 splice variant enhancement; HEK293 SMN2-luciferase splicing reporter, luminescence, 30-36 h; Potency, µM (series often up to 46.1 µM), actives largely listed as activators; 2.8% of 210,000 active; AID 1458; note: nearly all actives have a fitted effect of over 55% in size
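HEK293 cells carry an SMN2 minigene-luciferase reporter in which exon 7 inclusion puts luciferase in frame. Cells were seeded at 2000 cells/well, attached for 10-12 hours, then exposed to compounds for 30-36 hours at 37C before ONE-Glo luminescence.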
ELG1 DNA repair – inhibitors of ELG1-dependent DNA repair in HEK293T cells | HEK293T ELG1-luciferase reporter, luminescence, 16 h; DNA damage induced by 5-fluorouridine | Potency, µM (top dose mostly 46.1 µM), hits mostly inhibitors | 2.3% of 330,000 active | AID 504467; note: nearly all actives have a fitted effect of over 55% in size
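DMSO vehicle served as the neutral condition. Each well held 2,000 cells given 5-fluorouridine plus compound; after 16 hr at 37 °C/5% CO2, ONE-Glo was added and luciferase measured 30 min later.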
FLuc modulator – inhibits or activates purified firefly luciferase, miR-21 counter-screen | P08659 | purified FLuc, Km substrates, luminescence inhibition | Potency, µM (titrated, usually from 57.5 µM), actives largely listed as inhibitors | 6.9% of 360,000 active | AID 588342; note: nearly all actives have a fitted effect of over 55% in size
Target sequence (P08659 whole entry, looked up): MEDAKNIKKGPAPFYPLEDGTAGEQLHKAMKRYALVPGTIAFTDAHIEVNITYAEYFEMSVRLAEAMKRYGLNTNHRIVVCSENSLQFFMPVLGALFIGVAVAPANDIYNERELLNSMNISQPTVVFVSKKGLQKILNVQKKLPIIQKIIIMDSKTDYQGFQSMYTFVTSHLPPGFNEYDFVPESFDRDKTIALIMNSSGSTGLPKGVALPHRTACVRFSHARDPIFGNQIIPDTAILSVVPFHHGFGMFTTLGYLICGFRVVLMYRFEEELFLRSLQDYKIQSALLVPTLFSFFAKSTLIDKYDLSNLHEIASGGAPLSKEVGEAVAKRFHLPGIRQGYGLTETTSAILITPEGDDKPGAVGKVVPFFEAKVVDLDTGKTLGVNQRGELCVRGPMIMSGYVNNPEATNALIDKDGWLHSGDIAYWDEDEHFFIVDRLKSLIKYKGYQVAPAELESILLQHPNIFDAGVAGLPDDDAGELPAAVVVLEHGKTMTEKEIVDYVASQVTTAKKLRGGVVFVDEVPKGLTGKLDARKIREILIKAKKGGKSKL
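Biochemical qHTS of compounds, final roughly 60 µM downward over six points, against 10 nM purified firefly luciferase using Km concentrations of substrates (10 uM D-luciferin, 10 uM ATP) in Tris acetate pH 7.5 buffer; luminescence output.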
A number is an active result; - = inactive; ? = inconclusive; . = no result given; ! = a repeat was not active; [ ] = another dose, or the depositor's remark. In the library only some 9.2% were active in any assay of this set; here they are far more common. Calls come from the whole dose curve; as a rule, active = well fitted curve in the direction sought with a large enough effect; inconclusive = small, poorly fitted or top-dose-only effect, or another doubt; inactive = no such curve, though single readings can be large; an effect the other way counts as inactive or inconclusive.

SMILES	NPC1 prom act	ELG1 genotox	Rab9 promoter act	SMN2 splice up	ELG1 DNA repair	FLuc modulator
CSc1nc(-c2ccccc2)nn1C(=O)c1ccc(C)cc1	-	-	-	-	-	-
CC1(C)CC(N2CCCC2)=CC(=[N+]2CCCCCC2)C1	-	-	-	-	0.58µM	-
O=C(NNC(=O)c1ccccc1-c1ccccc1C(=O)O)c1cccc([N+](=O)[O-])c1	-	-	-	-	-	-
Cc1nc([N+](=O)[O-])cn1CC(=O)c1ccc(OC(F)(F)F)cc1	-	-	-	.	-	-
COc1nc(-c2ccccc2)nnc1-c1ccccc1	?	8.2µM	3.2µM	13µM	?	5.4µM
COc1cc(C(=O)Nc2cccc(-c3nc4cc(C)ccc4o3)c2C)cc(OC)c1OC	-	-	-	-	-	0.953µM
CCOc1ccc(C(=O)N2CCCC(c3nc(-c4cccs4)no3)C2)cc1 (stereo not given)	-	-	-	.	-	21µM
CCn1c2ccccc2c2nnc(SCCCn3c(=O)[nH]c4ccccc43)nc21	-	-	-	.	23.1µM	-
Cc1cccc(C2N=C(N)Nc3nc4ccccc4n32)c1 (stereo not given)	-	-	-	-	-	-
O=C(Nc1nncs1)c1cc(-c2ccco2)nc2ccccc12	.	-	.	.	?	.
CCOc1cc(/C=C2\CN(CC)C/C(=C\c3ccc(O)c(OCC)c3)C2=O)ccc1O	-	-	-	.	?	-
Cc1ccc(CN(Cc2cc3cc4c(cc3[nH]c2=O)OCCO4)Cc2nnnn2Cc2ccco2)cc1	-	-	-	-	23µM	-
COCCOC(=O)c1[nH]c2c(c1C)C(=O)C(C(=O)OC)C(C)C2 (stereo not given)	?	16µM	3.5µM	11µM	?	9.5µM
c1ccc2c(c1)CCc1c-2nc2ccccc2c1N1CCOCC1	-	-	-	.	-	-
O=C(Cc1sc(Nc2ccccc2)nc1-c1ccccc1)NCc1ccccn1	?	?	?	12.6µM	?	19µM
COc1ccc(OCC(O)Cn2c(Nc3cccc(C)c3)nc3c2c(=O)n(C)c(=O)n3C)cc1 (stereo not given)	-	-	-	-	18µM	-
Cc1cc(OCC(=O)Nc2ccncc2)c(C)cc1Br	-	-	-	-	-	?
Cc1c(NC(=O)c2ccc(NC(=O)C3CC3)cc2)cccc1C(=O)O	-	-	-	.	-	15µM
CCN(C(=O)CN1C(=O)c2ccccc2Sc2ccc(C(=O)OC)cc21)c1cccc(C)c1	.	.	.	.	.	-
COc1ccc(-c2cc3nc(C)cc(NCCO)n3n2)cc1	-	-	?	-	?	10.7µM
Cc1[nH]c2ccccc2c1C(=O)C(=O)NC1CC1	?	?	1.3µM	.	?	9.5µM
O=C(Nc1ccc(Cl)c(Cl)c1)Nc1ccccn1	3.2µM	?	4.5µM	.	?	?
CC1CC(C)CN(C(=O)c2cc3ccccc3o2)C1 (stereo not given)	-	23µM	?	.	?	?
COc1ccc(OC)c(C(=O)COC(=O)c2[nH]c(C)c(C(C)=O)c2C)c1	-	-	-	.	-	-
O=C(Nc1cccc(-c2cn3c(n2)SCC3)c1)c1ccc2c(c1)OCO2	-	-	?	-	?	10.7µM
SMILES	NPC1 prom act	ELG1 genotox	Rab9 promoter act	SMN2 splice up	ELG1 DNA repair	FLuc modulator
Cc1ccc2c(c1)N=C(c1ccc(F)cc1)CO2	3.98µM	?	3.16µM	-	?	4.26µM
CCCC12CN3CC(C)(CN(C1)C3c1ccco1)C2=O (stereo not given)	-	-	-	-	-	-
Nc1ccccc1Nc1cc(-c2cccc(Cl)c2)nn1-c1ccccc1	-	-	-	-	?	26.9µM
O=C(Nc1nc(-c2ccccc2)cs1)C1COc2ccccc2O1 (stereo not given)	-	-	-	-	-	-[2.3 µM]
Cc1ccc(NS(=O)(=O)c2ccc(NC(=O)N3CCCC3)cc2)cc1C	.	.	.	.	.	-
N#Cc1cc2c(nc1SCC(=O)Nc1sc3c(c1C#N)CCC3)CCCC2	?	-	?	-	-	-
Cc1ccc(NC(=O)C2CCCN2S(=O)(=O)c2cccc3nsnc23)cc1Cl (stereo not given)	.	.	.	-	.	-
CC(=O)Nc1ccc(NC(=O)C(C)OC(=O)c2c(NC(C)=O)sc(C)c2C)cc1 (stereo not given)	-	-	-	.	-	-
N#CC/C(N)=N/NC(=O)CCCNc1ncc(C(F)(F)F)cc1Cl	-	-	?	16µM	-	-
O=C(CCCNc1ccccc1)N/N=C/c1cccs1	-	-	-	.	-	-
O=C(Nc1cccc(S(=O)(=O)N2CCCCC2)c1)C1COc2ccccc2O1 (stereo not given)	.	-	.	.	?	.
CCC(CC)C(=O)N1CCCC(c2nc(-c3cccs3)no2)C1 (stereo not given)	-	-	-	-	-	-[2.3 µM]
Cc1cc(O)c(C(=O)/C=C/c2cccc([N+](=O)[O-])c2)c(=O)o1	-	-	-	.	-	21µM
Cc1ccc(CNC(=O)CN(C(=O)C2(C)CC(=O)N=C3C=CC=CN32)c2ccccc2F)cc1 (stereo not given)	-	-	-	.	-	-
Cc1sc(NC(=O)c2ccco2)c(CN2CCN(Cc3ccccc3)CC2)c1C	-	-	-	-	13µM	?
COC(=O)c1ccc2c(c1)N(Cc1nc(-c3cccc(C)c3)oc1C)C(=O)C1CCCN21 (stereo not given)	-	-	-	10µM	-	-
CCOc1ccccc1NC(=O)Cn1nc(N2CCN(c3ccccc3)CC2)ccc1=O	.	.	.	.	.	-
COC(=O)c1cc(OC)c(OC)cc1NC(=O)c1ccc2c(c1)CCN2S(C)(=O)=O	.	.	.	-	.	-
O=C(CCN1C(=O)S/C(=C/c2ccccc2)C1=O)Nc1ccc(C(=O)O)c(O)c1	-	-	-	.	-	2.4µM
CCOc1ccc(CCNC(=O)c2sc3nc4n(c(=O)c3c2C)CCCC4)cc1OCC	.	.	.	.	.	-
CCOc1ccc2oc(C(=O)OCC(=O)N3CC(C)OC(C)C3)c(C)c2c1 (stereo not given)	-	-	-	.	-	-
CCSC1=C(C#N)C2(CCCCC2)C(C#N)=C(N)N1	-	-	-	-	-	6µM
O=C(Nc1cccc2ccccc12)/C(Cl)=C/c1ccccc1	-	-	-	-	?	12µM
CC(C)C(=O)O/N=C(\N)c1ccccn1	-	-	-	-	-	-
COc1ccc(CCN2C(=S)NC3CC2(C)Oc2ccc([N+](=O)[O-])cc23)cc1OC (stereo not given)	-	-	-	-	25.9µM	-
N#Cc1ccsc1NC(=O)c1cccc(-n2cnnn2)c1	-	-	-	.	-	?
O=C(Sc1cccc2cccnc12)c1ccccc1Br	-	-	-	.	?	24µM
Cc1ccc(NC(=O)CCNC(=O)Cn2ccc3ccccc3c2=O)cc1F	-	?	?	.	-	16.9µM
Cc1nn(-c2ccccc2)cc1C(=S)Nc1ccccc1	?	-	?	-	?	12µM
